# Compound activity (PubChem BioAssay)
# Rows were chosen to be rich in hits. Some 4.6% of all compounds tested hit in one or more screens of this group.
# TRHR agonist-1 – agonists of human TRH receptor | actives 0.18% (n = 360,000) | activation, % at 2 µM | TRHR cells, calcium flux fluo-8, FDSS agonist mode | P34981; in the data active = activation above about 30%; note: 0% is about no effect
# Target sequence (P34981 whole entry, looked up): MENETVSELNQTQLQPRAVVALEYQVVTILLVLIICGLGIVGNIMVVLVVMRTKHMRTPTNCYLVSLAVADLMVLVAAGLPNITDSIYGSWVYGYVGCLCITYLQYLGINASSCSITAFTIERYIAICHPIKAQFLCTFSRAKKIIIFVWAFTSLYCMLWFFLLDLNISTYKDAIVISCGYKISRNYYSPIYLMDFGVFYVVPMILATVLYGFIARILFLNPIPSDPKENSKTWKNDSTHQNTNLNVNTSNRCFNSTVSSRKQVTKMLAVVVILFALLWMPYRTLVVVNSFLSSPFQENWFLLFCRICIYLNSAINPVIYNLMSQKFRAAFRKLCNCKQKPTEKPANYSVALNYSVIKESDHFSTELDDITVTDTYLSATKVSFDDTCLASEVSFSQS
#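 In this calcium-flux screen, cells bearing human TRHR are dye-loaded with fluo-8, baselined for 10 cycles, then exposed to library compounds; positive kinetic calcium responses during the agonist phase mark hits, with TRH as control.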
# D1 potentiator – enhances dopamine response at the human D1 receptor; actives 0.036% (n = 360,000); potentiation, % at 10 µM; HEK293 TREx D1 cells, calcium flux, dopamine EC20 potentiation; AID 504651; P21728; in the data active = potentiation above about 30%; note: 0% is about no effect
# D1 agonist – activates the human D1 dopamine receptor; HEK293 T-REx D1 cells, calcium flux, agonist mode; AID 504660; actives 1% (n = 360,000); activation, % at 2 µM; in the data active = activation above about 30%; note: 0% is about no effect
#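 Inducible HEK293 T-REx D1 cells, force-coupled to calcium signalling, were plated at 4000 cells/well with tetracycline and held overnight at 30 C. After no-wash calcium dye loading, compound-evoked calcium rise over 180 s flagged agonists.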
# D1 antagonist – blocks dopamine activation of the human D1 receptor | HEK293 TREx D1 cells, calcium flux, dopamine EC80; hits give low values | activity change, negative = inhibition, % at 10 µM | actives 3.2% (n = 360,000) | AID 504652; in the data active = activity change below about -30%; note: % is set by controls: 0 for no effect and ±100 for the full control effect
#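 HEK293 T-REx cells expressing inducible, force-coupled D1 receptor; no-wash Ca dye, 30–90 min RT. Cmpd → 180 s read at 1 Hz → EC80 DA → 180 s read.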
# TRHR enhancer-1 – allosteric enhancers of human TRH receptor. enhancement, % at 2 µM. actives 0.66% (n = 360,000). TRHR cells, fluo-8 calcium fluorescence, EC20 TRH enhancement; in the data active = enhancement above about 30%; note: 0% is about no effect
#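 Enhancer read-out: after compound pinning and an initial kinetic agonist-mode read, an EC20 of TRH (10 nM final) was injected and fluo-8 calcium signal (Ex 480/Em 530) followed at 1 s/cycle for 100 cycles in TRHR-expressing cells.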
# Epigenetic reg – regulators of epigenetic silencing causing reporter derepression in mouse cells | murine LDR cells, GFP reporter derepression, 30 h | AID 1865 | actives 0.2% (n = 280,000) | Potency, µM (series often up to 53.9 µM), for the others: at the highest dose GFP activation, hits mostly activators; note: potency is the fitted concentration of half-maximal effect; % of control where 0% means no effect; nearly all actives have a fitted effect of over 60% in size
#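 Murine LDR cells carrying a silenced, genomically integrated CMV-driven GFP reporter were exposed to compound for 30 hours at 37 C. After PBS washes, GFP-positive cells (20–120 um objects) were counted by laser-scanning microplate cytometry.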
# C127i cell count – changes parental c127i cell counts in epigenetic modulator counter-screen; shares compounds with Epigenetic reg; mouse c127i parental cells, fluorescent cell count, 30 h; Potency, µM, without a hit: top-dose fluorescent cell count, usual class: activators; actives 20% (n = 60); AID 493065
# HCC4017 viab – reduces HCC4017 lung cancer cell viability among epigenetic modulators | AID 493071 | HCC4017 NSCLC viability, CellTiter-Glo ATP luminescence, 72 h | shares compounds with Epigenetic reg | Potency, µM (highest dose often 46.1 µM), without a hit: at the highest dose activity change, negative = cytotoxicity, usual class: cytotoxic | actives 30% (n = 45)
# H358 viab – epigenetic modulators: cytotoxicity in H358 lung cancer cells | actives 30% (n = 45) | shares compounds with Epigenetic reg | H358 NSCLC viability, ATP luminescence, 72 h | Potency, µM (series often up to 46.1 µM), without a hit: at the top dose activity change, negative = viability loss, actives largely listed as cytotoxic | AID 493074
# TRHR enhancer-2 – confirmation of human TRH receptor allosteric enhancers; shares compounds with TRHR enhancer-1; TRH receptor cell assay, enhancer confirmation qHTS; activity change, negative = inhibition, % at 46.1 µM; 970 tested, under 10 active; AID 493076;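 note: compound effect scored on response to added TRH at EC20 of 10 nM; 0% is about no effect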
# TRHR agonist-2 – human TRH receptor agonism confirmation; AID 493078; TRHR-expressing cells, agonist activation read-out; Potency, µM (top dose mostly 46.1 µM), inactives show at the top dose activation, actives largely listed as activators; shares compounds with TRHR enhancer-1; actives 8% (n = 970); note: potency is the fitted concentration of half-maximal effect; 0% is about no effect; nearly all actives have a fitted effect of over 75% in size
# The depositor's hits bear a star; ? = inconclusive; . = not tested or not shown. Unless noted, calls come from the whole dose curve; as a rule, active = well fitted curve in the direction sought with a large enough effect; inconclusive = small, poorly fitted or top-dose-only effect, or another doubt; inactive = no such curve, though single readings can be large; an effect the other way counts as inactive or inconclusive.
SMILES,TRHR agonist-1,D1 potentiator,D1 agonist,D1 antagonist,TRHR enhancer-1,Epigenetic reg,C127i cell count,HCC4017 viab,H358 viab,others
Cn1c(=O)n(C)c2cc(N3CCCC3)c(NC(=O)Nc3ccccc3)cc21,1,-1,0,-11,-7,0%,.,.,.,
CC(C)Oc1ccc(CNC(=O)CCCn2c(=O)c3cccn3c3cccnc32)cc1,0,-2,1,4,25,-2%,.,.,.,
O=C(NCCCN1CCCCC1)C1CCC(CNS(=O)(=O)c2cccc3nsnc23)CC1 (centres undefined),1,0,0,5,48*,.,.,.,.,TRHR enhancer-2=0;TRHR agonist-2=-1%
CN(c1ccccc1)S(=O)(=O)c1nnc(NC(=O)c2ccccc2)s1,-3,5,-2,-10,5,7.1µM*,0%,-14%,-27%,
CC/C(=N/NC(=O)c1ccc(Br)o1)c1ccc(Cl)cc1,0,-4,2,-16,4,-1%,.,.,.,
CC(C)C(=O)Nc1ccc(Nc2ccccc2)cc1,0,-2,3,-15,4,-2%,.,.,.,
CCn1cc(CNC(=O)c2ccc(OC3CCN(Cc4ccccn4)CC3)cc2)cn1,0,-5,2,0,-1,.,.,.,.,
CCOC(=O)c1cc2c(=O)n3ccccc3nc2n(Cc2ccco2)c1=NC(=O)c1ccc(Br)cc1,5,-3,9,-21,-9,?,28µM*,.,.,
Cc1ccc(NC(=O)c2c(C)nc3sc(C(=O)NC4CCCC4)c(N)c3c2-c2ccco2)c(C)c1,-1,-2,1,15,1,?,?,.,.,
CCCCn1nnnc1NCc1ccc(OC)c(OC)c1OC,0,0,3,26,45*,-1%,.,.,.,TRHR enhancer-2=-3;TRHR agonist-2=2%
NCCCC(O)(P(=O)(O)O)P(=O)(O)O,.,.,.,.,.,2%,.,.,.,
COc1ccc(NC(=O)CSc2nc3c(oc4ccccc43)c(=O)n2Cc2ccco2)cc1Cl,1,-4,2,5,-5,3.5µM*,8%,11µM*,16µM*,
CC(=O)c1ccc(S(=O)(=O)Nc2ccc(-c3ccc(N4CCCCCC4)nn3)cc2)cc1,0,-2,7,-3,5,2%,.,.,.,
CCn1c(=O)c2sccc2n2c(CCC(=O)N3CCN(c4ccccc4OC)CC3)nnc12,-2,2,-1,20,6,-2%,.,.,.,
COc1cccc(/C=N/Nc2nc(Nc3ccccc3)nc(-n3nc(C)cc3C)n2)c1O,1,-4,7,3,-3,2.5µM*,4%,2.5µM*,4.4µM*,
O=C(COC(=O)Cn1cc(C(F)(F)F)ccc1=O)NCc1ccccc1,0,-1,4,-24,-2,.,.,.,.,
O=c1[nH]c(SCc2nc3c(cnn3-c3ccccc3)c(=O)[nH]2)nc2ccccc12,1,5,3,-9,-1,-3%,.,.,.,
C/C=C/c1ccc(OCC(=O)OCC(=O)NC2CC2)c(OC)c1,-2,1,-3,14,2,?,2%,9%,16%,
O=C(CSc1cccc[n+]1[O-])c1ccccc1Br,1,-2,-3,-23,2,3.5µM*,7%,9%,-12%,
COC(=O)C1=C(C)N(Cc2ccccc2)C(=O)N[C@@H]1c1ccccc1,.,.,.,.,.,0%,.,.,.,
Cc1ccc(C(C)C)c(OCc2ccc(C(=O)N/N=C/c3cccc(O)c3O)cc2)c1,0,-7,2,-27,3,?,1%,2µM*,0.56µM*,
NC(=S)N/N=C/c1ncc(C(F)(F)F)cc1Cl,11,-2,31*,3,10,4µM*,8%,?,?,
COc1ccccc1CNC(=O)COC(=O)Cc1cccs1,-1,0,2,8,43*,1%,.,.,.,TRHR enhancer-2=-6;TRHR agonist-2=1%
CCC(C(=O)OCC(=O)NC(=O)c1ccccc1OC)c1ccccc1 (centres undefined),0,-1,8,-2,6,.,.,.,.,
Cc1ccc2sc(N(CCCN(C)C)C(=O)c3ccco3)nc2c1C,1,-1,17,17,8,1%,.,.,.,
SMILES,TRHR agonist-1,D1 potentiator,D1 agonist,D1 antagonist,TRHR enhancer-1,Epigenetic reg,C127i cell count,HCC4017 viab,H358 viab,others
O=C(O)CCc1ccc(-c2ccc(Br)cc2)n1-c1ccc(O)cc1,-1,0,0,2,0,.,.,.,.,
COc1ccc(NC(=O)c2sc3nc(-c4ccc(OC)cc4)cc(C(F)(F)F)c3c2N)cc1,4,-1,11,-9,9,7.1µM*,4µM*,.,.,
COc1cccc(N2CCN(S(=O)(=O)c3ccc(-n4cnnn4)cc3)CC2)c1,0,-6,0,-6,-4,?,4%,13%,-11%,
COc1ccc(-n2nc(C(=O)Nc3ccc(Br)cc3C)c3c4ccccc4n(C)c3c2=O)cc1,1,-2,1,4,0,0%,.,.,.,
O=[N+]([O-])c1cc(-c2ccc(/C=N/n3cnnc3)o2)ccc1Cl,0,-4,1,-6,-4,.,.,.,.,
COc1ccc(CCNC(=O)CCc2cn(Cc3ccc(C)cc3)c3ccccc23)c(OC)c1OC,0,-7,7,-9,-4,1%,.,.,.,
CCOC(=O)c1c(NC(=O)CC2Nc3cc(C)c(C)cc3NC2=O)sc(C)c1C (centres undefined),2,-1,0,11,2,8.9µM*,?,.,.,
CCCCOC(=O)Cn1c2ccc(OC)cc2c2nc3ccccc3nc21,4,-1,21,1,12,?,?,?,?,
Cc1nn(C)cc1S(=O)(=O)Nc1ncccn1,2,-4,0,1,41*,.,.,.,.,TRHR enhancer-2=0;TRHR agonist-2=6%
